Holding throughout (assay): NCI-60 one-dose screen, 48 h (100 = growth as untreated, 0 = no growth, -100 = all killed)
Assay [1] has as its system 786-0 renal. As to conditions: 10 µM unless noted.
Assay [2] relates to DU-145 prostate. As to conditions: 10 µM unless noted.
Assay [3] concerns MDA-MB-231 breast. As to conditions: 10 µM unless noted.
Assay [4] relates to SF-268 CNS. To be noted: 10 µM unless noted.
Assay [5] deals with SF-539 CNS. To be noted: 10 µM unless noted.
The test system of assay [6] is M14 melanoma. As to conditions: 10 µM unless noted.
For assay [7], the system named is HCT-15 colon. To be noted: 10 µM.
Assay [8] concerns SNB-19 CNS. As to conditions: 10 µM unless noted.
Assay [9] relates to UACC-62 melanoma. As to conditions: 10 µM unless noted.
Assay [10] has as its system SN12C renal. To be noted: 10 µM unless noted.
The test system of assay [11] is ACHN renal. To be noted: 10 µM unless noted.
The test system of assay [12] is MOLT-4 leukemia. As to conditions: 10 µM.
Assay [13] deals with OVCAR-8 ovarian. To be noted: 10 µM unless noted.
Assay [14] relates to SK-OV-3 ovarian. To be noted: 10 µM unless noted.
Assay [15] has as its system NCI/ADR-RES ovarian. To be noted: 10 µM unless noted.
Assay [16] deals with T-47D breast. To be noted: 10 µM unless noted.
Assay [17] relates to MDA-MB-435 melanoma. To be noted: 10 µM unless noted.
Assay [18] relates to SW-620 colon. To be noted: 10 µM unless noted.
The subject of assay [19] is HCT-116 colon. To be noted: 10 µM unless noted.
The test system of assay [20] is KM12 colon. As to conditions: 10 µM unless noted.

Each structure is given as a SMILES string. This is part of a sample that, as a whole, favours compounds with a hit. Of some 83,000 tested, about 20% had one in any assay.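 Results are percent growth after 48 hours of single-concentration exposure. 100 means growth as in untreated cells, lower positive values show inhibition; negative values down to -100 show cell death.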 Values without a mark were called inactive. The source made the active and inactive calls. Rule for the calls: active = growth percent below 10; inactive = the rest.

As for `Cc1cccc(N(C)c2cccc3c2C(=O)[Se]C3)c1C`, the growth is 78% in assay [1]; 34.6% in assay [2]; 53.6% in assay [3]; 52.4% in assay [4]; 56.4% in assay [5]; 26.7% in assay [6]. The growth in [7] was 31.6%; in assay [8] it was 58.8%; in assay [9] it was 64.6%; in [10] it was 84.8%; in assay [11], 54%; in assay [12] it was 67.9%. The growth is 20.2% in [13]; 188% in assay [14]; 13.6% in assay [15]; 73.4% in assay [16]; 78% in assay [17]; 67.1% in assay [18]. In addition, the figures for the growth in assay [19] and in assay [20] were 3.47% (active) and 14.6%, respectively.

As to `COc1ccc(OC)c(/C=C(/C)[N+](=O)[O-])c1`, the growth was 90.9% in assay [1]; 6.46% (active) in assay [2]; 68.4% in assay [3]; 65.3% in [4]; 84.4% in [5]; 47% in [6]. Also, the growth in assay [7] is -33.1% (active); in [8], 97.6%; in [9] it was 63.4%; in assay [10], 32.3%; in assay [11], -27.7% (active); in [12], 0.523% (active). Besides, the growth in [13] was 13.1%; in assay [14], 125%; in assay [15] it was 81.1%; in assay [16] it was 19.9%; in [17], 23.1%; in assay [18], -77% (active). The growth in [19] is -91.4% (active); in [20], 26.5%.

Consider `COc1ccc(/C=C(/C(=O)N2CCCC2)c2cc(OC)c(OC)c(OC)c2)cc1N`, for which the growth in assay [1] is 24.5%; in assay [2], 24.6%; in assay [3], 62%; in assay [4] it was 47.5%; in assay [5], 3.13% (active); in assay [6], 11.7%. For the same compound, the growth in [7] is 29.2%; in [8] it was 44.4%; in [9] it was 41.5%; in [10], 40.8%; in assay [11] it was 45.2%; in [12] it was 34.4%. Besides, the growth was 41.8% in assay [13]; 28.7% in assay [14]; 68.2% in [15]; 37.8% in assay [16]; -39.8% (active) in [17]; 25.6% in [18]. For the same compound, the growth is 23.5% in assay [19] and 14.8% in assay [20].

As for `O=S(=O)(O)c1ccc(-c2ccc([As](=O)(O)O)cc2)cc1`, the growth in [1] was 103%; in [2], 110%; in assay [3], 104%; in assay [4], 98.5%; in [5], 105%; in assay [6] it was 100%. Moreover, the growth in assay [7] is 103%; in assay [8] it was 97.7%; in assay [9], 98%; in assay [10], 104%; in [11] it was 105%; in assay [12], 101%. The growth in assay [13] is 93.8%; in assay [14], 105%; in assay [15], 108%; in assay [16], 89.5%; in assay [17], 103%; in assay [18] it was 103%. Moreover, the growth in [19] is 108%; in assay [20], 105%.

In the case of `C=CC(=O)NC(O)C(Cl)(Cl)Cl` (stereo not drawn), the growth in [1] is 95.2%; in assay [2] it was 106%; in assay [3], 115%; in [4], 104%; in assay [5], 102%; in [6] it was 98.2%. In addition, the growth in [7] was 97.1%; in assay [8], 105%; in assay [9], 101%; in assay [10], 109%; in assay [11], 99.6%; in assay [12] it was 83.8%. Moreover, the growth in assay [13] was 108%; in assay [14], 98.2%; in assay [15], 106%; in assay [16] it was 93.4%; in assay [17] it was 105%; in [18], 111%. Further, the results for the growth in assay [19] and in assay [20] were 101% and 106%, respectively.

Turning to `Nc1nc(N)c(-c2ccc(Cl)c(Cl)c2)c(/C=C/c2ccc(S(=O)(=O)F)cc2)n1`, the growth in assay [1] was 76.9%; in assay [2], 96.7%; in assay [3], 104%; in assay [4], 97.4%; in assay [5] it was 80.1%; in assay [6], 89.4%. Besides, the growth is 77.9% in assay [7]; 102% in [8]; 79.1% in assay [9]; 93.1% in assay [10]; 67.8% in [11]; 76.8% in assay [12]. For the same compound, the growth in [13] was 81.6%; in assay [14] it was 97.2%; in assay [15] it was 105%; in assay [16], 96.1%; in assay [17], 87.5%; in assay [18], 78.5%. For the same compound, the growth is 77.7% in assay [19] and 86.8% in assay [20].

Take `CCOc1cc(/C=N\Nc2nnc(C)n2N)c(C)cc1N(CCCl)CCCl`: the growth is 13.1% in [1]; 27.8% in [2]; 38.2% in [3]; 28.2% in assay [4]; 34.5% in [5]; 13.8% in assay [6]. Further, the growth in [7] was 25.5%; in [8], 14.2%; in assay [9], -1.59% (active); in [10] it was 17.3%; in assay [11] it was 21.6%; in [12], -9.42% (active). The growth was 19.5% in assay [13]; 40.1% in [14]; 10.7% in [15]; 12.6% in [16]; 7.67% (active) in assay [17]; 10.4% in assay [18]. In addition, the growth in [19] was 12%; in assay [20], 13.8%.

Consider `CNC(=O)Oc1ccccc1`, for which the growth is 104% in assay [1]; 113% in [2]; 110% in [3]; 107% in assay [4]; 107% in assay [5]; 99.3% in [6]. Besides, the growth in [7] is 102%; in assay [8], 97%; in assay [9] it was 102%; in [11] it was 105%; in assay [12], 106%; in assay [13], 110%. Further, the growth is 108% in assay [14]; 102% in [15]; 133% in assay [16]; 101% in assay [18]; 106% in assay [19]; 100% in assay [20].

For the origin of these results see PubChem BioAssay (NCI).
